An excerpt weighted towards active compounds, which were near 10% of everything screened.
GPT2 inhibitor: GPT2 alanine aminotransferase inhibition; Q8TD30; Recombinant GPT2, coupled pyruvate oxidase/HRP Amplex Red fluorescence; Potency, µM (series often up to 57.7 µM), for inactives: at the top dose activity change, negative = inhibition, hits mostly inhibitors; 100,000 tested, 0.25% active; further: nearly all actives have a fitted effect of over 60% in size
Target sequence (Q8TD30 whole entry, looked up): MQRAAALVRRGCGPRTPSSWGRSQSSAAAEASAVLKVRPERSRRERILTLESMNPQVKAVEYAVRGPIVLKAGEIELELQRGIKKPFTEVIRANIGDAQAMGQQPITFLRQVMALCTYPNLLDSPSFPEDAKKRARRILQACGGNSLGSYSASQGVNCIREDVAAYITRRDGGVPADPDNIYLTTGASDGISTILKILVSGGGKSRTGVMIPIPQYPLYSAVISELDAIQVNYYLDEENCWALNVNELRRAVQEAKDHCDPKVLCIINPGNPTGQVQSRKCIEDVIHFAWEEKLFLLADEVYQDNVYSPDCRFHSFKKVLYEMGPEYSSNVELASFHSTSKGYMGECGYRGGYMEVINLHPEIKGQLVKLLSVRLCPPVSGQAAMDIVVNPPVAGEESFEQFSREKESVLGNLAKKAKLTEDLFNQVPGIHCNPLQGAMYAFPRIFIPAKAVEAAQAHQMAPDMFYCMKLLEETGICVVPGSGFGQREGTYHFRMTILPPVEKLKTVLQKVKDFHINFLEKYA
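Inhibition is scored from Amplex Red fluorescence generated when pyruvate oxidase and HRP act on pyruvate released by GPT2. Reactions contain 10ng/uL enzyme, 250uM a-KG and 2mM L-alanine and run 30 min at room temperature.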
NPR1 antag: blocks ANP-stimulated signaling of human Npr1 receptor; HEK293 hNpr1 GloSensor cGMP, ANP-stimulated luminescence; AID 1347048; P16066; Potency, µM (highest dose often 46.3 µM), for inactives: top-dose activity change, negative = inhibition, hits mostly inhibitors; 76,000 tested, 1.6% active; calls by dose curve; further: nearly all actives have a fitted effect of over 60% in size
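Compound pre-incubated 30 min at room temperature on GloSensor-loaded HEK293 cells stably carrying hNpr1 and the pGS-40F cGMP biosensor. Stimulation uses hNppA at 0.1 nM final; luminescence is taken at baseline and 20 min post-agonist.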
NIH3T3 tox: NIH 3T3 cell cytotoxicity; NIH 3T3 viability, CellTiter-Glo ATP luminescence, 48-72 h; Potency, µM (doses to about 96.7 µM), without a hit: at the top dose activity change, negative = cytotoxicity, actives largely listed as inhibitors; 94,000 tested, 4.3% active; further: nearly all actives have a fitted effect of over 55% in size
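Luminescent ATP readout (CellTiter-Glo, 10 min RT) after 48 or 72 hr compound exposure of NIH 3T3 cells seeded at 400 cells/well in 1536-well format; quantitative HTS.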
HEK cytotox: cytotoxic compounds in HEK 293 cells; HEK 293 viability, ATP luminescence (CellTiter-Glo), 48-72 h; 94,000 tested, 6.6% active; Potency, µM (highest dose often 115 µM), for inactives: top-dose activity change, negative = cytotoxicity, actives largely listed as inhibitors; further: nearly all actives have a fitted effect of over 60% in size
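Viability of HEK 293 cells, plated at 250 cells/well, was judged by cellular ATP after compound treatment for 48 or 72 hr. Luminescence was imaged 10 min after CellTiter-Glo addition at room temperature.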
Luciferase inh: blocks purified firefly luciferase enzyme activity; P08659; purified P. pyralis luciferase, luminescence, biochemical; Potency, µM (top dose mostly 115 µM), hits mostly inhibitors; 76,000 tested, 2.5% active; further: nearly all actives have a fitted effect of over 65% in size
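Biochemical qHTS: compound (6-point titration) added to 10uM D-luciferin plus 10uM ATP in Tris acetate pH 7.5 buffer with Mg, Tween-20 and BSA, then purified enzyme at 10nM; light output imaged.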
* = called active by the depositor; i = inactive; ? = inconclusive; · = no result given; [ ] = dose if it differs, or a comment. Unless noted, the call rests on the fitted dose curve; in most records, active means well fitted curve in the direction sought with a large enough effect; inconclusive means small, poorly fitted or top-dose-only effect, or another doubt; inactive means no such curve, though single readings can be large; an effect the other way counts as inactive or inconclusive. On the % scale 0 is the no-effect control and ±100 the full control effect; potency means the concentration at half of the fitted maximal effect.

SMILES	GPT2 inhibitor	NPR1 antag	NIH3T3 tox	HEK cytotox	Luciferase inh
COc1ccc2[nH]c(CN3CCC(CCC(=O)NCc4ccc(F)cc4)CC3)c(C)c2c1	4%	0%	?	28µM*	i
CC1=C[C@@H](CN2CCOCC2)[C@H](C(C)C)C[C@H]1Cc1nnc(-c2ccccc2F)o1	-6%[88.5 µM]	-20%[70.6 µM]	?	89µM*	i
O=C(NCc1ccccc1)c1ccccc1OC1CN(Cc2ccc(F)c(F)c2)C1	i	-13%	40µM*	?	i
CCN(CC)C(=O)CCc1c(C)nn(-c2ccccc2C)c1Oc1cccc(F)c1	-1%	-16%	?	40µM*	i
Cc1noc(-c2ccc(OC3CN(C(=O)c4cccc5[nH]ccc45)C3)cc2)n1	-6%	?	?	?	35µM*
CCn1ncc(NC(=O)Cn2ncc3cc(-c4cccc(C#N)c4)ccc32)n1	-2%	?	?	25µM*	i
CC(C)CCN1CCCC2(C1)C(=NC1CCCCC1)NC(=O)N2c1cccnc1 (stereo not given)	i	·	?	?	·
O=C(c1ccc(Cl)cc1)N1CCC(n2cc(-c3ccc(OC(F)F)cc3)[nH]c2=O)CC1	4%	·	?	?	·
Cc1ccc([S+](=O)([O-])N2CCCC2C(=O)N2CCC(N3CCOCC3=O)CC2)cc1 (stereo not given)	i	·	4%	-5%	·
O=C(c1ccncc1)N1CCN(Cc2ccccc2-c2ccccc2F)CC1	i	·	?	?	·
COc1ccc(CN2CCc3nc(C(=O)Nc4cccnc4)oc3CC2)cc1OC	-7%[88.5 µM]	-17%[70.6 µM]	?	?	i
O=C(O)c1ccccc1C(=O)Nc1ccc(-c2ccccc2)cc1	i	·	·	·	·
Cc1ccc(C2Cn3nnc(C(=O)N4CCC(C(=O)NCc5cc(F)ccc5F)CC4)c3CO2)cc1 (stereo not given)	3%	-2%	-13%	-21%	35µM*
N#Cc1ccc(C(=O)N2CCCC(n3cc(-c4nc(-c5ccccc5)no4)nn3)C2)cc1 (stereo not given)	-1%	11µM*	-23%	?	?
CCCNC(=O)N1CC(c2noc(C3CCCN3CC3CC3)n2)C1 (stereo not given)	?	0%	-6%	-17%	i
Cc1cn2nc(C(=O)N3CCC(NC(=O)Cc4c[nH]c5ccccc45)CC3)cc2c(=O)[nH]1	-18%	1%	i	3%	i
COCCN1CCCCCC(O)c2cc(C(=O)N3CCN(c4cccc(OC)c4)CC3)ccc21 (stereo not given)	i	-5%	?	40µM*	i
Cn1ncc2c(C(=O)NCc3cccs3)cc(-c3ccc(Cl)cc3Cl)nc21	i	·	?	40µM*	·
COCCNC(=O)C1CCCN1C(=O)c1cccc(-c2cccnc2)c1 (stereo not given)	·	·	-13%	2%	·
Cc1noc(C)c1S(=O)(=O)N(C)C1CCc2ccccc21 (stereo not given)	i	17%[70.6 µM]	?	?	i
CCN1CCN(C(=O)c2ccc3oc(-c4ccncc4)nc3c2)CC1	-15%	·	-16%	-16%	·
CCCCCNC(=O)C1CCCN(Cc2cccc(-c3ccsc3)c2)C1 (stereo not given)	·	·	35µM*	32µM*	·
COc1ccc(-c2cc(-c3ccc(CO)cc3)cn3cncc23)cc1	1%[88.5 µM]	-17%[70.6 µM]	?	79µM*	i
CC(C)C[C@@H]1N[C@H](C(=O)NCC2CC2)Cc2cn(Cc3ccncc3)c3cccc1c23	3%[88.5 µM]	-16%[70.6 µM]	?	35µM*	i
Cc1ccc(NC(=O)Nc2ccc(C)n(CC(=O)NC3CCCCC3)c2=O)cc1	-16%	?	?	?	0.4µM*
SMILES	GPT2 inhibitor	NPR1 antag	NIH3T3 tox	HEK cytotox	Luciferase inh
O=C(c1nc(-c2ccc(Cl)cc2Cl)c2ccccn12)N1CCCC1	-8%	·	?	?	·
CCn1cc(CN(C)CC2(O)CCCN(Cc3ccc(C(C)C)cc3)C2=O)cn1 (stereo not given)	-3%	0%	?	?	i
O=C1Nc2ccccc2CC12CCCN2CC1CCCCC1 (stereo not given)	-11%	·	?	?	·
Cc1ccc(-c2noc([C@@H]3Cc4nc[nH]c4CN3Cc3ccc(CO)o3)n2)cc1	3%[88.5 µM]	2%[70.6 µM]	-10%[174 µM]	-19%[172 µM]	63µM*
CC(NC(=O)C1CCN(c2cc(C(F)(F)F)ncn2)CC1)c1ccc(F)cc1 (stereo not given)	i	-27%	?	?	i
Cc1ccc2c(C)c(C(=O)N3CC[C@H](O)[C@@H](O)C3)oc2c1	i	3%	-12%	-19%	i
O=C(NCc1ccccc1)c1ccccc1OC1CN(Cc2cccc(C(F)(F)F)c2)C1	-6%	·	13µM*	25µM*	·
CC(C)N1Cc2cc(C(=O)NC3CCN(Cc4ccccc4)CC3)sc2C1	?	-11%	?	?	i
COc1ccc(-n2nc(C)c([C@@H]3C=C[C@@H](NCc4ccc(N(C)C)cc4)C3)c2C)cc1	i	?	?	?	22µM*
O=C1COc2ccc(-c3ccncc3)nc2CN1Cc1ccc(C(F)(F)F)cc1	-10%[88.5 µM]	-7%[70.6 µM]	?	79µM*	i
COc1ccc(NC(=O)[C@@H]2C[C@H](c3ccc(F)cc3)N(Cc3csc(C)n3)C2)c(C)c1	1%[88.5 µM]	11%[70.6 µM]	71µM*	89µM*	i
COCCCn1c(C)cnc1C1CCN(S(=O)(=O)Cc2ccccc2)C1 (stereo not given)	i	4%	-12%	-3%	i
COc1ccc(CNC(=O)N2CCC(c3noc(-c4cccnc4)n3)C2)cc1 (stereo not given)	i	3%	-16%	-21%	i
O=C1CO[C@H]2CN(Cc3ccccc3F)C[C@H]2N1c1ccccc1	i	-4%[70.6 µM]	?	79µM*	i
CSc1ccc(-c2cccc(CN3CCC(NC(=O)c4ccc(F)cc4)CC3)c2)cc1	·	·	-15%	-8%	·
CN1Cc2c(cc(N3CCOCC3)nc2-c2cccc(N[S+](C)(=O)[O-])c2)C1=O	-14%[88.5 µM]	7%[70.6 µM]	14µM*	?	i
COc1cccc(-c2cc3c(=O)n(CCNC(=O)c4c(F)cccc4F)ccn3n2)c1	i	-13%	-23%	1%	7.9µM*
CCNC(=O)N1CC(N2C(=O)c3c(c(C)nn3-c3ccccc3)C2C2CC2)C1 (stereo not given)	·	·	-27%	?	·
COc1ccc(-c2nc(C3CC3)nc3c2CCN(C(=O)c2ccccc2OC)CC3)cc1	i	·	-38%	?	·
COc1cccc(CN2CCc3c(cc(C(=O)NCc4ccccn4)n3C)C2)c1	3%	2%	?	?	i
COc1cccc([S+](=O)([O-])N2CCC3(CC(c4cccc(C(F)(F)F)c4)=NO3)C2)c1 (stereo not given)	-18%	·	-24%	-28%	·
Cc1ccc(C)c(S(=O)(=O)N2CCCC(Cn3c(C4CC4)nc4cccnc43)C2)c1 (stereo not given)	3%	-14%	?	40µM*	i
COc1cccc(-c2cc(C(=O)NCC#N)c3cnn(C)c3n2)c1	·	·	40µM*	?	·

Assay outcomes: PubChem, National Center for Advancing Translational Sciences (NCATS)
